According to publication PMC5540273 (PLoS ONE, 2017):

What was measured:
Details in all cases: concentration: 1 μM, replicates: in singlicate; n = 1
[1] = system: AURKC
[2] = system: AXL
[3] = system: T1, BIKE
T1 construct: gene BMP2K

[4] = system: BLK
[5] = system: BMPR1A
[6] = system: BMPR1B
[7] = system: BMPR2
[8] = system: BMX
[9] = system: BRAF
[10] = system: T2, BRK
T2 construct: gene PTK6

[11] = system: BRSK1
[12] = system: BRSK2
[13] = system: BTK
[14] = system: BUB1
[15] = system: CAMK1B
[16] = system: CAMK1D
[17] = system: CAMK1G
[18] = system: CAMK1
[19] = system: CAMK2A
[20] = system: CAMK2B
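Further: KINOMEscan kinase panel screen.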

Compound	%Inh [1]	%Inh [2]	%Inh [3]	%Inh [4]	%Inh [5]	%Inh [6]	%Inh [7]	%Inh [8]	%Inh [9]	%Inh [10]	%Inh [11]	%Inh [12]	%Inh [13]	%Inh [14]	%Inh [15]	%Inh [16]	%Inh [17]	%Inh [18]	%Inh [19]	%Inh [20]
CC(C)N1CCC(n2cnc(-c3ccc(F)cc3)c2-c2ccnc(N)n2)CC1 [SB-223132]	51%	5%	32%	2%	10%	0%	0%	9%	0%	5%	0%	0%	13%	15%	0%	0%	0%	0%	4%	0%
CS(=O)(=O)CCNCc1ccc(-c2ccc3ncnc(Nc4ccc(OCc5ccccc5)c(Cl)c4)c3c2)o1.Cl [GW574783]	2%	42%	19%	49%	0%	0%	0%	19%	9%	0%	1%	0%	0%	26%	0%	4%	27%	14%	0%	0%
Oc1ccc2ncnc(Nc3ccc(OCc4ccccc4)cc3)c2c1 [GI262866]	34%	5%	20%	31%	0%	0%	0%	0%	0%	4%	2%	0%	4%	18%	1%	4%	0%	17%	0%	0%
c1ccc(-c2ccc3c(-c4ccnc(Nc5ccc6c(c5)OCCO6)n4)cnn3n2)cc1 [GW818941]	26%	11%	27%	12%	0%	0%	12%	8%	0%	9%	0%	0%	14%	28%	12%	8%	0%	29%	0%	5%
Cl.Fc1ccccc1COc1ccc(Nc2ncnc3ccc(-c4nnc(C(F)(F)F)o4)cc23)cc1Cl [GW424170]	0%	0%	9%	21%	0%	0%	5%	1%	0%	6%	0%	0%	0%	0%	0%	8%	0%	13%	0%	0%
CC(C)(C)c1ccc(-n2cnc3c(N)ncnc32)cc1 [SKF-97263]	16%	15%	19%	6%	0%	5%	6%	16%	0%	6%	18%	0%	0%	18%	12%	9%	0%	10%	0%	0%
Cl.O=S(=O)(c1cccc(F)c1)c1ccc(Nc2ncnc3cc(Br)sc23)cc1Cl [GSK306886]	0%	0%	0%	10%	0%	0%	0%	15%	0%	0%	0%	0%	0%	0%	38%	10%	0%	2%	0%	0%
Fc1ccc(-c2ncn(CCCNCc3ccccc3)c2-c2ccncc2)cc1	0%	18%	0%	7%	13%	24%	16%	7%	16%	3%	0%	0%	0%	12%	0%	4%	0%	2%	21%	6%
CNc1nccc(-c2c(-c3ccc(F)cc3)ncn2C2CCN(C)CC2)n1 [SB-222903]	0%	0%	0%	36%	0%	0%	11%	0%	0%	0%	0%	0%	0%	75%	0%	0%	0%	0%	0%	0%
CN1c2ccc(-c3ccc(C(=O)NCCO)cc3)cc2-c2[nH]ncc2S1(=O)=O	9%	17%	10%	26%	19%	16%	0%	13%	19%	0%	0%	15%	6%	0%	23%	45%	0%	49%	67%	66%
